Experimental data reported in the supplement of paper PMC7366291.
Where a name gives a salt, the structure may show the parent alone. ± gives the standard deviation of the averaged measurements.

The compounds below were run on Danio rerio Tg(wt1b:EGFP) embryo, pronephros (assay: fraction of imaged embryos annotated as normal kidney; higher = less nephrotoxic; extreme values may be limits of the assay). Details: 25 µM; exposure: 24-48 hpf.
Outline: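 Embryos of the Tg(wt1b:EGFP) zebrafish line were dechorionated and held in 12-well plates with 25 μM compound in 0.5% DMSO and 5 mM HEPES-buffered E3 containing 0.003% PTU, from 24 to 48 hpf at 28.5°C. Larvae were then anaesthetised with tricaine, set dorsal side up in agarose-filled 96-well plates, and their pronephroi imaged by widefield fluorescence at 470 nm over 10 z-slices. Each value is the fraction of embryos per treatment placed in the normal-kidney category after manual annotation of maximum projections.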
In the case of `Nc1ccc(S(=O)(=O)Nc2nccs2)cc1` [Sulfathiazole], the “fraction of imaged embryos annotated as normal kidney” value (“fraction of imaged embryos annotated” for short) is reported as 0.917. For `CCC[C@@H]1C[C@@H](C(=O)N[C@@H]([C@H]2O[C@H](SC)[C@H](O)[C@@H](O)[C@H]2O)[C@H](C)Cl)N(C)C1` [Clindamycin hydrochloride], the “fraction of imaged embryos annotated” value was 0.917. With `CN1Cc2c(N)cccc2C(c2ccccc2)C1` (centres undefined) [Nomifensine maleate] the “fraction of imaged embryos annotated” value was 1. In the case of `CC(C)C[C@H](NC(=O)[C@@H](O)[C@H](N)Cc1ccccc1)C(=O)O` [Ubenimex], the “fraction of imaged embryos annotated” value is reported as 0.833.

The compounds below were run on Danio rerio Tg(wt1b:EGFP) embryo, pronephros (assay: pronephric angle neck segment to proximal convoluted tubule (mean of left and right), fold change vs DMSO control; higher = larger pronephric angle). Details: 25 µM; exposure: 24-48 hpf.
Outline: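 Every feature is expressed as a fold change relative to the averaged DMSO-treated embryos of the same day. The exposure ran from 24 to 48 hpf at 28.5°C, with dechorionated Tg(wt1b:EGFP) zebrafish embryos in HEPES-buffered E3 containing 0.003% PTU, 0.5% DMSO and 25 μM compound. Dorsal pronephros images taken in agarose-filled 96-well plates were reduced to maximum projections, on which 16 reference points were set by hand in Fiji for a macro to compute distances and angles. Values more than 2 SD from the feature mean were not used.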
In the case of `C[C@]12C=CC(=O)C=C1CC[C@@H]1[C@@H]2C(=O)C[C@@]2(C)[C@H]1CC[C@]2(O)C(=O)CO` [Prednisone], the “pronephric angle neck segment” value is reported as 1.08 ± 0.065. For `CN[C@@H]1[C@H](O)[C@H](NC)[C@H]2O[C@@]3(O)C(=O)C[C@@H](C)O[C@H]3O[C@@H]2[C@H]1O` [Spectinomycin dihydrochloride], the “pronephric angle neck segment” value was 0.9719 ± 0.0052. `C#Cc1cccc(Nc2ncnc3cc(OCCOC)c(OCCOC)cc23)c1` [Erlotinib] was tested, and the “pronephric angle neck segment” value was 0.994 ± 0.031. For `CC(=O)OCC1=C(C(=O)O)N2C(=O)[C@@H](NC(=O)Cc3cccs3)[C@H]2SC1` [Cephalothin sodium salt], the “pronephric angle neck segment” value was 1.02 ± 0.028. For `CCCC1C(=O)N2C(N(C)C)=Nc3ccc(C)cc3N2C1=O` (centres undefined) [Azapropazone], the “pronephric angle neck segment” value was 1.018 ± 0.0029. In the case of `O=C1NCC2(CCN(CCc3ccccc3)CC2)O1` [Fenspiride hydrochloride], the “pronephric angle neck segment” value is reported as 1.09 ± 0.038. `COC(=O)[C@H]1[C@H]2C[C@@H]3c4[nH]c5cc(OC)ccc5c4CCN3C[C@H]2C[C@@H](OC(=O)c2cc(OC)c(OC)c(OC)c2)[C@@H]1OC` [Reserpine] was tested, and the “pronephric angle neck segment” value was 1.0157 ± 3.5e-05. In the case of `CCCc1nc(C)c2c(=O)nc(-c3cc(S(=O)(=O)N4CCN(CC)CC4)ccc3OCC)[nH]n12` [Vardenafil], the “pronephric angle neck segment” value is reported as 0.981 ± 0.041. In the case of `CO/N=C(\C(=O)N[C@@H]1C(=O)N2C(C(=O)O)=C(COC(N)=O)CS[C@H]12)c1ccco1` [Cefuroxime sodium salt], the “pronephric angle neck segment” value is reported as 0.985 ± 0.025. In the case of `Cc1nc2n(c(=O)c1CCN1CCC(c3noc4cc(F)ccc34)CC1)CCCC2` [Risperidone], the “pronephric angle neck segment” value is reported as 0.974 ± 0.021. With `COc1cccc(N(C)C(=S)Oc2ccc3c(c2)CCCC3)n1` [Liranaftate] the “pronephric angle neck segment” value was 1.06 ± 0.033. In the case of `Cc1ccc(/C(=C\CN2CCCC2)c2ccccn2)cc1` [Triprolidine hydrochloride], the “pronephric angle neck segment” value is reported as 1.04 ± 0.045. For `O=C(O)Cc1ccccc1Nc1c(Cl)cccc1Cl` [Diclofenac sodium], the “pronephric angle neck segment” value was 1.63 ± 0.018. For `CC(C)(C)NCC(O)COc1cccc2c1CC(O)C(O)C2` (centres undefined) [Nadolol], the “pronephric angle neck segment” value was 0.908 ± 0.02. In the case of `Cc1cc(-c2ccccc2)nnc1NCCN1CCOCC1` [Minaprine dihydrochloride], the “pronephric angle neck segment” value is reported as 0.9963 ± 0.0098. `O=C(O)c1cn(-c2ccc(F)cc2)c2cc(N3CCNCC3)c(F)cc2c1=O` [Sarafloxacin] was tested, and the “pronephric angle neck segment” value was 1.02 ± 0.013. `CC[C@]12CCCN3CCc4c(n(c5ccccc45)[C@@](O)(C(=O)OC)C1)[C@@H]32` [Vincamine] was tested, and the “pronephric angle neck segment” value was 1.05 ± 0.057. For `O=C(NCCO[N+](=O)[O-])c1cccnc1` [Nicorandil], the “pronephric angle neck segment” value was 0.9232 ± 0.008. In the case of `C[C@H](O)C(=O)Nc1c(I)c(C(=O)NC(CO)CO)c(I)c(C(=O)NC(CO)CO)c1I` [Iopamidol], the “pronephric angle neck segment” value is reported as 1.01 ± 0.038. With `N=C(N)NCCN1CCCCCCC1` [Guanethidine sulfate] the “pronephric angle neck segment” value was 0.958 ± 0.035. `Clc1ccc2nsnc2c1NC1=NCCN1` [Tizanidine hydrochloride] was tested, and the “pronephric angle neck segment” value was 0.984 ± 0.036. For `CC(C)(C#N)c1cc(Cn2cncn2)cc(C(C)(C)C#N)c1` [Anastrozole], the “pronephric angle neck segment” value was 1.04 ± 0.062. For `O=C(CCCN1CCN(c2ccccn2)CC1)c1ccc(F)cc1` [Azaperone], the “pronephric angle neck segment” value was 1 ± 0.019. With `CCCCN(CCCC)CCCOC(=O)c1ccc(N)cc1` [Butacaine] the “pronephric angle neck segment” value was 0.9912 ± 0.0092. In the case of `Cc1ccc(N(CC2=NCCN2)c2cccc(O)c2)cc1` [Phentolamine hydrochloride], the “pronephric angle neck segment” value is reported as 0.994 ± 0.018. `CN1[C@@H]2CC[C@H]1C[C@@H](OC(=O)C(O)c1ccccc1)C2` (mixture of isomers) [Homatropine hydrobromide (R,S)] was tested, and the “pronephric angle neck segment” value was 0.9643 ± 0.0018. With `CCC1(c2ccccc2)C(=O)NCNC1=O` [Primidone] the “pronephric angle neck segment” value was 1.03 ± 0.025. With `CCOc1ccccc1OCC1CNCCO1` (centres undefined) [Viloxazine hydrochloride] the “pronephric angle neck segment” value was 1.04 ± 0.062. In the case of `C=CCOc1ccccc1OCC(O)CNC(C)C` (centres undefined) [Oxprenolol hydrochloride], the “pronephric angle neck segment” value is reported as 1.0054 ± 0.00047. `OCc1cc(C(O)CNCCCCCCOCCCCc2ccccc2)ccc1O` (centres undefined) [Salmeterol] was tested, and the “pronephric angle neck segment” value was 1.65 ± 0.087. For `COc1cc(NS(=O)(=O)c2ccc(N)cc2)nc(OC)n1` [Sulfadimethoxine], the “pronephric angle neck segment” value was 1.01 ± 0.021. In the case of `CNCCC(Oc1ccccc1OC)c1ccccc1` (centres undefined) [Nisoxetine hydrochloride], the “pronephric angle neck segment” value is reported as 1.06 ± 0.022. With `N=C(N)NS(=O)(=O)c1ccc(N)cc1` [Sulfaguanidine] the “pronephric angle neck segment” value was 1.02 ± 0.036. In the case of `Cc1onc(-c2ccccc2)c1C(=O)N[C@@H]1C(=O)N2[C@@H]1SC(C)(C)[C@@H]2C(=O)O` [Oxacillin sodium], the “pronephric angle neck segment” value is reported as 0.9685 ± 0.0044. `CNCCc1ccccn1` [Betahistine mesylate] was tested, and the “pronephric angle neck segment” value was 0.9697 ± 0.0079. For `Cc1c(O)cccc1C(=O)N[C@@H](CSc1ccccc1)[C@H](O)CN1C[C@H]2CCCC[C@H]2C[C@H]1C(=O)NC(C)(C)C` [Nelfinavir mesylate], the “pronephric angle neck segment” value was 0.954 ± 0.03. For `Nc1ccc(S(=O)(=O)Nc2nccs2)cc1` [Sulfathiazole], the “pronephric angle neck segment” value was 0.957 ± 0.019. `CCC[C@@H]1C[C@@H](C(=O)N[C@@H]([C@H]2O[C@H](SC)[C@H](O)[C@@H](O)[C@H]2O)[C@H](C)Cl)N(C)C1` [Clindamycin hydrochloride] was tested, and the “pronephric angle neck segment” value was 0.995 ± 0.013. `CN1Cc2c(N)cccc2C(c2ccccc2)C1` (centres undefined) [Nomifensine maleate] was tested, and the “pronephric angle neck segment” value was 1.01 ± 0.065. For `CC(C)C[C@H](NC(=O)[C@@H](O)[C@H](N)Cc1ccccc1)C(=O)O` [Ubenimex], the “pronephric angle neck segment” value was 1.01 ± 0.028.
